PubChem BioAssay (NCATS)
Inconclusive results are not listed. Activity calls are given as the source filed them. Calls follow the shape of the dose curve; as a rule, active = well fitted inhibition curve with a large enough effect; inconclusive = small, poorly fitted or top-dose-only effect; inactive = flat fitted curve, though single readings scatter.

Columns and labels:
Assay in all cases: qHTS profiling for inhibitors of Plasmodium falciparum proliferation (AID 504749); also: nearly all actives have a fitted effect of over 60% in size
Settings in all cases: P. falciparum in erythrocytes, SYBR Green DNA, 72 h; series mostly up to 28.7 µM
AA1029 = test system: AA1029
Method in brief: (§1)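 Fluorescence of SYBR Green-bound parasite DNA, read at 485/535 nm, served as the growth measure. Infected erythrocytes were cultured with compound 72 h; artemisinin (0.29 uM) and DMSO wells defined the normalization range.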

ATS95 = test system: ATS95
Method in brief: as §1

C2A = test system: C2A
Method in brief: as §1

CP211 = test system: CP211
Method in brief: as §1

CP215 = test system: CP215
Method in brief: as §1

CP217 = test system: CP217
Method in brief: as §1

CP250 = test system: CP250
Method in brief: as §1

CP252 = test system: CP252
Method in brief: as §1

CP256 = test system: CP256
Method in brief: as §1

CP269 = test system: CP269
Method in brief: as §1

CP325 = test system: CP325
Method in brief: as §1

CP329 = test system: CP329
Method in brief: as §1

DIV17 = test system: DIV17
Method in brief: as §1

FAB9 = test system: FAB9
Method in brief: as §1

N140 = test system: N140
Method in brief: as §1

P93_24 = test system: P93_24
Method in brief: as §1

PAD = test system: PAD
Method in brief: as §1

PC15 = test system: PC15
Method in brief: as §1

PC26 = test system: PC26
Method in brief: as §1

SC27B = test system: SC27B
Method in brief: as §1

Measured: Potency

Oc1ccc(/C=C\c2cc(O)cc(O)c2)cc1
inactive: all assays above
